This is an account of results in PubChem BioAssay (NCI).

The panel holds about 83,000 compounds, 20% with a hit somewhere; the sample as a whole holds those more often.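 Testing used 96-well plates and a 48-hour single-concentration exposure. Example: -40 means 40% of the starting cells died.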 Unmarked numbers belong to inactive results. Active and inactive are the calls of the source. Rule for the calls: active = growth percent below 10; inactive = the rest.

Test systems include HCT-15 colon; HT29 colon; SNB-75 CNS; SNB-19 CNS; U251 CNS; PC-3 prostate; SK-MEL-5 melanoma; UACC-62 melanoma; LOX IMVI melanoma; SK-MEL-28 melanoma; EKVX NSCLC; SN12C renal; UO-31 renal; TK-10 renal; ACHN renal; CAKI-1 renal; A498 renal; CCRF-CEM leukemia; MOLT-4 leukemia.
Common to all, as to test: NCI-60 one-dose screen, 48 h (100 = growth as untreated, 0 = no growth, -100 = all killed)
Holding throughout (details): 10 µM unless noted

With `Cn1ncc(Cl)c1-c1cc(C(=O)N[C@H](CN)Cc2cccc(F)c2)sc1Cl`, the growth in the test on HCT-15 colon is 16.9%; in the test with HT29 colon, 0.334% (active); with SNB-75 CNS it was -46.2% (active); with SNB-19 CNS it was 9.05% (active); in the test on U251 CNS, -45.2% (active); in the test with PC-3 prostate, 9.61% (active). Also, the growth in the test with SK-MEL-5 melanoma was -96.1% (active); with UACC-62 melanoma, -19.5% (active); with LOX IMVI melanoma it was -51.9% (active); in the test with SK-MEL-28 melanoma, -72.7% (active); in the test on EKVX NSCLC it was 38.5%; with SN12C renal it was 29.5%. For the same molecule, the growth in the test on UO-31 renal is -10.1% (active); with TK-10 renal, 8.77% (active); in the test on ACHN renal, 18.7%; in the test on CAKI-1 renal it was 11%; in the test with A498 renal, -61.2% (active); in the test on CCRF-CEM leukemia, 6.1% (active). Besides, the growth with MOLT-4 leukemia was -14.5% (active).

Consider `COc1cc2ncnc(Nc3ccc(O)cc3)c2cc1OC`, for which the growth in the test on HCT-15 colon is 95.8%; in the test on HT29 colon it was 68.2%; with SNB-75 CNS, 64%; with SNB-19 CNS it was 77.7%; with U251 CNS it was 83.6%; in the test on PC-3 prostate, 91%. Also, the growth in the test with SK-MEL-5 melanoma is 98.2%; in the test with UACC-62 melanoma it was 76.7%; with LOX IMVI melanoma, 92.2%; in the test with SK-MEL-28 melanoma, 97%; with EKVX NSCLC, 66.3%; with SN12C renal, 62.2%. Also, the growth was 36.8% in the test on UO-31 renal; 2.22% (active) with TK-10 renal; 31.1% in the test with ACHN renal; 43.4% with CAKI-1 renal; 81.3% with A498 renal; 77.7% in the test with CCRF-CEM leukemia. For the same molecule, the growth with MOLT-4 leukemia is 75.3%.

`CCN1CCN(Cc2ccc(NC(=O)Nc3nc(-c4cc(OC)c(OC)c(OC)c4)cs3)cc2C(F)(F)F)CC1`: the growth was -12.6% (active) in the test on HCT-15 colon; 0.541% (active) in the test on HT29 colon; 24.2% with SNB-75 CNS; 33.7% in the test with SNB-19 CNS; 15.3% in the test on U251 CNS; 6.09% (active) with PC-3 prostate. Moreover, the growth is -95.3% (active) with SK-MEL-5 melanoma; -68.4% (active) with UACC-62 melanoma; -82.7% (active) in the test on LOX IMVI melanoma; -51.3% (active) in the test on SK-MEL-28 melanoma; 26.8% in the test on EKVX NSCLC; 28.9% with SN12C renal. For the same molecule, the growth in the test on UO-31 renal was 53.2%; in the test on TK-10 renal, 62.4%; in the test with ACHN renal, 20.8%; in the test on CAKI-1 renal, 55.2%; in the test on A498 renal it was 51.6%; in the test with CCRF-CEM leukemia it was 0.288% (active). For the same molecule, the growth in the test with MOLT-4 leukemia is -18.9% (active).

Consider `Cc1ccc(N)cc1CN1C(=O)c2ccccc2C1=O`, for which the growth in the test on HCT-15 colon is 101%; with HT29 colon, 85.5%; in the test with SNB-75 CNS, 87%; with SNB-19 CNS, 102%; in the test on U251 CNS, 102%; with PC-3 prostate, 90.1%. For the same molecule, the growth was 103% with SK-MEL-5 melanoma; 103% with UACC-62 melanoma; 101% with LOX IMVI melanoma; 110% in the test with SK-MEL-28 melanoma; 105% with EKVX NSCLC; 103% in the test on SN12C renal. Besides, the growth is 70.1% with UO-31 renal; 88.3% in the test on TK-10 renal; 106% in the test with ACHN renal; 105% in the test on CAKI-1 renal; 96.5% with A498 renal; 92.4% in the test with CCRF-CEM leukemia. In addition, in the test with MOLT-4 leukemia, the growth is 94.9%.

`C#Cc1cccc(Nc2ncnc3cc4c(cc23)OCCOCCOCCO4)c1`: the growth in the test with HCT-15 colon was 68.8%; with HT29 colon, 57%; with SNB-75 CNS it was 57.7%; in the test on SNB-19 CNS it was 60.9%; with U251 CNS, 57%; with PC-3 prostate, 57.3%. Also, the growth with SK-MEL-5 melanoma is 58.1%; with UACC-62 melanoma, 32.9%; with LOX IMVI melanoma it was 51%; in the test on SK-MEL-28 melanoma it was 57.6%; in the test with EKVX NSCLC, 42.5%; in the test with SN12C renal, 42%. The growth in the test with UO-31 renal was 27.2%; in the test on TK-10 renal it was 7.84% (active); in the test with ACHN renal, 16.3%; with CAKI-1 renal, 28.4%; with A498 renal, 24.1%; in the test on CCRF-CEM leukemia, 73.3%. The growth with MOLT-4 leukemia is 53.3%.

Consider `COc1cc(N2CCC(N3CCN(C)CC3)CC2)ccc1Nc1ncnc(Nc2ccccc2S(=O)(=O)C(C)C)n1`, for which the growth in the test with HCT-15 colon was 103%; in the test on HT29 colon, 84.1%; in the test on SNB-75 CNS, 101%; in the test with SNB-19 CNS, 98.6%; with U251 CNS, 101%; in the test with PC-3 prostate it was 93.7%. The growth in the test with SK-MEL-5 melanoma is 110%; with UACC-62 melanoma, 102%; in the test on LOX IMVI melanoma, 103%; in the test on SK-MEL-28 melanoma, 105%; in the test on EKVX NSCLC, 105%; in the test with SN12C renal it was 107%. Further, the growth was 98.7% in the test with UO-31 renal; 108% in the test on TK-10 renal; 98.5% in the test with ACHN renal; 104% in the test with CAKI-1 renal; 114% in the test on A498 renal; 92.9% in the test on CCRF-CEM leukemia. For the same molecule, in the test with MOLT-4 leukemia, the growth was 89.9%.

Take `C=CC(=O)Nc1cc2c(Nc3ccc(F)c(Cl)c3)ncnc2cc1OCCCN1CCOCC1`: the growth in the test on HCT-15 colon is -32% (active); in the test on HT29 colon it was -74.9% (active); with SNB-75 CNS it was -15.9% (active); with SNB-19 CNS it was 17.4%; with U251 CNS, 21.2%; in the test on PC-3 prostate, 17.5%. Also, the growth is 48.7% in the test with SK-MEL-5 melanoma; -49.7% (active) with UACC-62 melanoma; -87% (active) in the test with LOX IMVI melanoma; -19% (active) with SK-MEL-28 melanoma; 15.8% in the test with EKVX NSCLC; 0.752% (active) in the test on SN12C renal. Also, the growth with UO-31 renal was -12.8% (active); in the test on TK-10 renal it was -6.01% (active); in the test with ACHN renal, 2.82% (active); in the test with CAKI-1 renal, -5.99% (active); with A498 renal it was -29.3% (active); in the test with CCRF-CEM leukemia, 4.44% (active). In addition, the growth with MOLT-4 leukemia was -6.89% (active).

Turning to `O=C(Nc1ccc(Nc2ncnc3sc4c(c23)CCOC4)cc1)Nc1ccc(Cl)c(C(F)(F)F)c1`, the growth in the test on HCT-15 colon is 98.9%; in the test on HT29 colon, 81.1%; with SNB-75 CNS, 69.1%; with SNB-19 CNS it was 110%; with U251 CNS it was 99.9%; in the test with PC-3 prostate, 60.8%. Besides, the growth in the test on SK-MEL-5 melanoma was 98.1%; in the test on UACC-62 melanoma it was 93.4%; with LOX IMVI melanoma, 99.9%; in the test on SK-MEL-28 melanoma, 95.1%; in the test with EKVX NSCLC, 105%; in the test with SN12C renal, 105%. In addition, the growth is 115% in the test with UO-31 renal; 109% with TK-10 renal; 86.6% in the test with ACHN renal; 107% in the test with CAKI-1 renal; 89.5% in the test on A498 renal; 86.7% with CCRF-CEM leukemia. The growth with MOLT-4 leukemia is 74.4%.
